Where “and” joins values, the source holds several entries; their conditions need not be identical. Equal values may be shown once. Inconclusive results are not listed. Calls of active or inactive are those of the source. Rule for the calls: active = hit-call score of the fitted dose curve at least 0.9, where 1 is the maximum; inconclusive = response in the unintended direction; inactive = score below 0.9.

This assay deals with Retinoic acid receptor RXR-alpha (Homo sapiens) (UniProt P19793). The assay is described as follows: TOX21_TR_RXR_BLA_Antagonist_Followup_ratio: Tox21 Thyroid Hormone Receptor beta Retinoid X Receptor alpha (RXRa) Antagonism Beta-lactamase (BLA) Follow-Up Assay, Ratio (AID 2283972). The source says: GeneBLAzer RXRa-UAS-bla HEK293T assay (RXRa-bla) (ThermoFisherScientific Catalog No. K1697) was run in qHTS 1536 well format as a secondary assay for specificity of response in the TOX21_TR_GH3_LUC_Agonist assay.TOX21_TR_RXR_BLA_Antagonist_Followup_ratio is an assay readout measuring reporter gene via receptor activity and designed using inducible reporter (beta lactamase induction) detected with GAL4 b-lactamase reporter gene. The signal is derived from the ratio of cleaved (ch2) to uncleaved (ch1) reporter gene substrate used as the measure of target activity.Data from the assay component TOX21_TR_RXR_BLA_Antagonist_Followup_ratio was analyzed into 1 assay endpoint. This assay endpoint, TOX21_TR_RXR_BLA_Antagonist_Followup_ratio, was analyzed in the positive analysis fitting direction relative to DMSO as the negative control and baseline of activity. Using a type of inducible reporter, loss-of-signal activity can be used to understand changes in the reporter gene as they relate to the gene RXRA. Furthermore, this assay endpoint can be referred to as a primary readout, because this assay has produced multiple assay endpoints and this ratio serves a reporter gene function to understand target activity. To generalize the intended target to other relatable targets, this assay endpoint is annotated to the nuclear receptor intended target family, where subfamily is non-steroidal.
Retinoic acid receptor RXR-alpha (Homo sapiens), sequence (P19793 whole entry, looked up, the tested form may be a part): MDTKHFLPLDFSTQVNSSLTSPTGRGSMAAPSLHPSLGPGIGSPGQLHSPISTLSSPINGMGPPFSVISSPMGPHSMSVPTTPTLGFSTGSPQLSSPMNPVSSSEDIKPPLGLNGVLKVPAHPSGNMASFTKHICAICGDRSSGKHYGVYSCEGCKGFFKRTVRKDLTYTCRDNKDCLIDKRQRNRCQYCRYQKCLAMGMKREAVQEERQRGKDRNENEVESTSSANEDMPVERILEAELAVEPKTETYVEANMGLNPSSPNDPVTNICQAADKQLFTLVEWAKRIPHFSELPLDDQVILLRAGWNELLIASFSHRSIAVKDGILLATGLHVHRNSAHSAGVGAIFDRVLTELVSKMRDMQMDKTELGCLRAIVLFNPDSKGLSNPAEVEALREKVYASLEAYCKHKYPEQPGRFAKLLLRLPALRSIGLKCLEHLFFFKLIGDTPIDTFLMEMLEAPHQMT
Cell Media Required: Growth (90% DMEM/F-12, 10% Fetal Bovine Calf Serum, 100U/ml Penicillin, 100 ug/ml Streptomycin), Assay (10ng/mL sodium selenite, 10 ug/mL humanapo-transferrin, […] uM ethanolamine, 10 ug/mL insulin, 500 ug/mL bovine serum albumin (BSA))Assay Protocol: RXRa-bla cells were seeded at 2,500/well in 6 uL of the assay medium containing phenol red-free DMEM with 2% charcoal-stripped FBS in 1,536-well black-wall/clear-bottom plates (Greiner Bio-One North America) usinga Multidrop Combi dispenser. After5-h incubation at 37C/5% CO2 for cell attachment, 23 nL of follow-up compounds dissolved in DMSO, 11 concentrations in triplicate, and the positive control (9-cis retinoic acid) were transferred to the assay plates using a Pintool station. The assay plates were incubated at 37C/5% CO2 for 16h. One microliter of LiveBLAzer FRET-B/GCCF4-AM substrate (Life Technologies) was added to each well using an FRD. After 2-h incubation at room temperature, the fluorescence intensity was measured using an Envision plate reader (Perkin Elmer). Data were expressed as the ratio of 460:530 nm.
Broadly, the AC50 is the concentration at which the activity in the assay is half-maximal. As to `C#CCC(Cc1cnc2nc(N)nc(N)c2n1)c1ccc(C(=O)N[C@@H](CCC(=O)O)C(=O)O)cc1` (stereo not given in full), the AC50 was 0.448 µM (active). For `COc1ccc(/C=C/C(=O)Nc2ccccc2C(=O)O)cc1OC`, the result was inactive. Same read-out and setting: the entry for `COc1ccc2nc(NC(=O)Nc3ccccc3)sc2c1` is “inactive”. On to `CO[C@H](C(=O)[C@@H](O)[C@@H](C)O)C1Cc2cc3cc(O[C@H]4C[C@@H](O[C@H]5C[C@@H](O)[C@H](O)[C@@H](C)O5)[C@@H](O)[C@@H](C)O4)c(C)c(O)c3c(O)c2C(=O)[C@H]1O[C@H]1C[C@@H](O[C@H]2C[C@@H](O[C@H]3C[C@](C)(O)[C@H](O)[C@@H](C)O3)[C@H](O)[C@@H](C)O2)[C@H](O)[C@@H](C)O1` (stereo not given in full), for which the AC50 is 1.36 µM (active). Consider `Cc1cc(Nc2ccccc2C(=O)O)ccc1Cl`, for which the outcome was inactive.

With `CC[C@@]1(O)C(=O)OCc2c1cc1n(c2=O)Cc2cc3c(CN(C)C)c(O)ccc3nc2-1`, the result was inactive. On the same count and under the same terms, the same measure for `O=C(CCCCCCC(=O)Nc1ccccc1)NO`: “inactive”; for `NC(N)=NCc1cccc(I)c1`: “inactive”; for `Oc1c(I)cc(I)c2cccnc12`: “inactive”. Still for that read-out and setting: the entry for `CC(C)=CCC1=C(O)c2ccccc2C(=O)C1=O` is “inactive”.

In the case of `CCCOc1ccc2nc(NC(=O)OC)sc2c1`, the result was inactive. Same read-out and setting: the same measure for `CC(C)n1c(/C=C/[C@@H](O)C[C@@H](O)CC(=O)O)c(-c2ccc(F)cc2)c2ccccc21`: “inactive”; for `O=C(O)c1cccc(-c2noc(-c3ccccc3F)n2)c1`: “inactive”. Same read-out and setting: the same measure for `COc1cc([C@@H]2c3cc4c(cc3[C@H](O)[C@H]3COC(=O)[C@H]23)OCO4)cc(OC)c1OC`: “inactive”. Same read-out and setting: the entry for `CCC[C@@]1(CCc2ccccc2)CC(O)=C([C@H](CC)c2cccc(NS(=O)(=O)c3ccc(C(F)(F)F)cn3)c2)C(=O)O1` is “inactive”. With `CC[C@@]1(O)C[C@@H]2CN(CCc3c([nH]c4ccccc34)[C@@](C(=O)OC)(c3cc4c(cc3OC)N(C)[C@H]3[C@@](O)(C(=O)OC)[C@H](OC(C)=O)[C@]5(CC)C=CCN6CC[C@]43[C@@H]65)C2)C1`, the outcome was inactive. `C[n+]1c2cc(N)ccc2cc2ccc(N)cc21` (tested in a mixture with another compound): the AC50 is 19.2 µM (active). In the case of `Cc1nc2ccccc2n1Cc1ccc(Cl)cc1`, the result was inactive. Still for that read-out and setting: the same measure for `CC1(C)N=C(N)N=C(N)N1c1ccc(Cl)cc1`: “inactive”; for `CO[C@H]1C[C@@H]2CC[C@@H](C)[C@@](O)(O2)C(=O)C(=O)N2CCCC[C@H]2C(=O)O[C@H]([C@H](C)C[C@@H]2CC[C@@H](O)[C@H](OC)C2)CC(=O)[C@H](C)/C=C(\C)[C@@H](O)[C@@H](OC)C(=O)[C@H](C)C[C@H](C)\C=C/C=C/C=C/1C`: “inactive”; for `CCc1cc(Cl)c(OC)c(C(=O)NC[C@@H]2CCCN2CC)c1O`: “inactive”. For the compound `Nc1ccc2cc3ccc(N)cc3nc2c1`, the AC50 was 17.5 µM (active) and 7.59 µM (active). For `O=C1C(=O)c2ncccc2-c2cccnc21`, the result was inactive. On to `O=[Se](O)O`, for which the half-maximal activity concentration (AC50) was 2.26 µM (active). With `Nc1c2ccccc2nc2ccccc12`, the outcome was inactive. As for `COC(=O)Nc1nc2ccc(Sc3ccccc3)cc2[nH]1`, the outcome was inactive. The same measure, in the same setting: the same measure for `Cc1oc(C)c(C(=O)Nc2ccccc2)c1C`: “inactive”; for `O=c1[nH]c(=O)n([C@H]2C[C@H](O)[C@@H](CO)O2)cc1F`: “inactive”; for `Brc1cc(Oc2cc(Br)c(Br)c(Br)c2Br)c(Br)c(Br)c1Br`: “inactive”.

Consider `CC1(C)S[C@@H]2[C@H](NC(=O)C(N)c3ccccc3)C(=O)N2[C@H]1C(=O)OC1OC(=O)c2ccccc21` (stereo not given in full), for which the outcome was inactive.

(Values after PubChem BioAssay (EPA / NIEHS).)
